# Source: PubChem BioAssay (National Center for Advancing Translational Sciences (NCATS))
# POLH inh: inhibitors of human DNA polymerase eta; recombinant Pol eta, fluorescent DNA replication assay; Potency, µM (top dose mostly 114 µM), for inactives: at the top dose activity change, negative = inhibition, most hits filed as inhibitors; actives 1.2% (n = 390,000); note: % is set by controls: 0 for no effect and ±100 for the full control effect
#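 Pol eta (10 nM) was preincubated with compounds for 15 min at room temperature, after which fluorescent replication substrate (50 nM final) was added to start the reaction. Fluorescence was read kinetically at 0 and 10 min.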
# POLK inh: DNA polymerase kappa (human) inhibition. Q9UBT6. actives 0.53% (n = 400,000). Potency, µM (doses to about 107 µM), for the others: top-dose activity, negative = inhibition, most hits filed as inhibitors. purified Pol kappa, fluorescent DNA synthesis assay, 10 min; note: % is set by controls: 0 for no effect and ±100 for the full control effect
#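 Kinetic fluorescence readout at 0 and 10 min followed reaction start with substrate at 50 nM final. Beforehand, enzyme (10 nM Pol kappa) stood 15 min with compound at room temperature; buffer-only wells were negative controls.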
# WRN inhibitor: blocks human WRN helicase; WRN helicase unwinding, fluorescent forked duplex, kinetic; Potency, µM (top dose mostly 114 µM), without a hit: top-dose activity change, negative = inhibition, usual class: inhibitors; actives 0.46% (n = 360,000); AID 651768; note: % is set by controls: 0 for no effect and ±100 for the full control effect; nearly all actives have a fitted effect of over 55% in size
#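 Fluorescence dequenching readout, ex 525 nm/em 598 nm, kinetic mode: forked duplex DNA (100 nM final) with adjacent fluorophore and quencher unwound by WRN (20 nM final) with 2 mM ATP. Compound preincubation 15 min, room temperature.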
# POLB inh: blocks human DNA polymerase beta activity; Potency, µM (doses to about 114 µM), without a hit: at the highest dose activity change, negative = inhibition, usual class: inhibitors; P06746; actives 1.3% (n = 340,000); AID 485314; Pol beta primer extension/strand displacement, fluorescence kinetic; note: % is set by controls: 0 for no effect and ±100 for the full control effect
#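 Curves were derived by four-parameter Hill fits of normalized qHTS data. The kinetic fluorescent primer-extension read was taken at 0 and 10 min after 50 nM substrate, following a 15 min room-temperature preincubation of 10 nM enzyme with compounds.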
# Pol iota inh: blocks human DNA polymerase iota activity | Q9UNA4 | Pol iota fluorescent replication assay, 10 min | Potency, µM (doses to about 115 µM), for the others: at the highest dose activity, negative = inhibition, usual class: inhibitors | actives 1% (n = 390,000)
# Target sequence (Q9UNA4 whole entry, looked up): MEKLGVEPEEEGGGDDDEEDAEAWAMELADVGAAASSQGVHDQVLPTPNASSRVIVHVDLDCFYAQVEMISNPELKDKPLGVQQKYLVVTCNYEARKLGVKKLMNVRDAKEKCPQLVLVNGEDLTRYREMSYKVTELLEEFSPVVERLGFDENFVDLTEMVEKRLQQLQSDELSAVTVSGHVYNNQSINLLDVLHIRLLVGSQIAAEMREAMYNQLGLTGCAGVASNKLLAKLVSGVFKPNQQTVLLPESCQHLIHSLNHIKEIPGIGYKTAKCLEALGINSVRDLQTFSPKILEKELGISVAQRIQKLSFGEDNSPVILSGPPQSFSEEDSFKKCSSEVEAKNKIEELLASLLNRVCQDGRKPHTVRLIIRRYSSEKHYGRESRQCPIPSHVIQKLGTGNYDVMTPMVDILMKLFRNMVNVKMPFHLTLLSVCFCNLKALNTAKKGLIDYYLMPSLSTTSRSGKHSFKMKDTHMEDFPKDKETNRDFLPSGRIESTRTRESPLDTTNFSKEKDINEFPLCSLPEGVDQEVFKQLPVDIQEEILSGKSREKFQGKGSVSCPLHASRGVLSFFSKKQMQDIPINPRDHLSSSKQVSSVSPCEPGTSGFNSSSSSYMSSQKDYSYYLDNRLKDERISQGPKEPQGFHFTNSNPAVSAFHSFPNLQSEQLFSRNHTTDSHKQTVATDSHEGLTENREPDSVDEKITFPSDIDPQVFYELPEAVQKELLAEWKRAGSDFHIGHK
#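 Pol iota at 10 nM preincubated 15 min with compounds at room temperature; reaction started with fluorescent substrate, 50 nM final. Fluorescence read kinetically at 0 and 10 min; buffer-only wells as negative control.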
# L3MBTL1 inh: L3MBTL1 (human) inhibition; Q9Y468; AlphaScreen L3MBTL1–H3K9me1 peptide binding; Potency, µM (doses to about 57.1 µM), inactives show top-dose activity, negative = inhibition, hits mostly inhibitors; actives 0.66% (n = 230,000); AID 485360; note: % is set by controls: 0 for no effect and ±100 for the full control effect; nearly all actives have a fitted effect of over 60% in size
#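 AlphaScreen assay: L3MBTL1 (50 nM final) was preincubated 30 min at room temperature with biotinylated H3(1-15)K9me1 peptide (75 nM final), then 30 min with library compounds; streptavidin donor and nickel chelate acceptor beads (10 ug/mL final) added, 30 min dark.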
# * marks the source's active call; other numbers are inactive results; ? = inconclusive; nt = not tested or not shown; [ ] = remark or other dose. Most compounds without a hit are left out; they make up all but 2.5% or so of the library. Calls come from the whole dose curve; as a rule, active = well fitted curve in the direction sought with a large enough effect; inconclusive = small, poorly fitted or top-dose-only effect, or another doubt; inactive = no such curve, though single readings can be large; an effect the other way counts as inactive or inconclusive. Potency is the fitted concentration of half-maximal effect.
SMILES,POLH inh,POLK inh,WRN inhibitor,POLB inh,Pol iota inh,L3MBTL1 inh
Fc1ccc(/C=C2\CCCC3=C2Nc2ncnn2C3c2ccc(F)cc2)cc1 (stereo not drawn),-13.7%,-16.2%,50.1µM*,30.2%,-12.9%,-9.9%
CCCCN(C(=O)CN(C)CC(=O)Nc1cccc(OC)c1)c1c(N)n(CCCC)c(=O)[nH]c1=O,-9.4%,-7.2%,5.0%,nt,-12.2%,-1.7%
COc1ccccc1-c1ccc(/C=C2/C=C(CC(C)C)OC2=O)o1,-23.0%,-13.5%,-25.0%,25.1µM*,?,?
COc1cc(NS(=O)(=O)c2ccc(NC(=S)NC(=O)c3sc4ccccc4c3Cl)cc2)ncn1,25.1µM*,-13.5%,?,-22.9%,?,-4.3%
O=C(Cc1cc(=O)[nH][nH]1)N/N=C/c1ccccc1Cl,-4.3%,-19.6%,-21.9%,17.1%,-9.6%,-10.0%
O=C(Nc1ccccc1-c1ccccc1)C1CCCCC1,-10.4%,-8.7%,-2.6%,28.5%,89.1µM*,1.8%
Cc1ccc(S(=O)(=O)N2CN(CC3CCCO3)c3nc4ccccc4nc32)c(C)c1 (stereo not drawn),-18.3%,-18.2%,-1.8%[11.6 µM],-8.3%,70.8µM*,nt
Cc1nc2c(C)c(C)c(C)c(C)c2nc1C,-18.9%,-2.7%,2.8%,8.1%,58.2%,6.8%
O=C(CCl)Nc1nc(-c2ccco2)c(-c2ccco2)s1,12.6µM*,-31.9%,-5.9%[11.6 µM],?,?,-8.4%
COc1cccc(N2CCN(CC(=O)NC(=O)NCc3ccco3)CC2)c1,79.4µM*,?,-31.2%,7.94µM*,12.6µM*,nt
O=C(O)c1cccc(CN2C(=O)S/C(=C/c3ccccc3[N+](=O)[O-])C2=O)c1,79.4µM*,-25.0%,-11.7%,28.2%,20µM*,-23.6%
CC1NC(=O)NC1CCCCCC(=O)Nc1ccc(F)c(Cl)c1 (stereo not drawn),-4.4%,-5.4%,-2.3%,21.4%,-13.7%,0.316µM*
N#Cc1cc2c(nc1SCC(O)CS(=O)(=O)Cc1ccccc1)CCCC2 (stereo not drawn),-12.0%,-6.0%,-5.1%,1.3%,-1.5%,nt
CCc1ccc2nc(NC(=O)c3ccc4c(=O)[nH]c(CN5CCOCC5)nc4c3)sc2c1,50.1µM*,-21.3%,?,79.4µM*,?,-4.7%
COc1ccc(N=Nc2ccc(N)nc2N)cc1,-11.3%,-6.8%,-12.0%,-5.4%,9.3%,-17.2%
CCCCC(C)/C=C(C)/C=C(\C)C(=O)NC1=CC(O)(/C=C/C=C/C=C/C(=O)NC2=C(O)CCC2=O)C2OC2C1=O (stereo not drawn),nt,26.7µM*,nt,nt,nt,nt
Cc1cc2nc(C)n(CCCNC(=O)Nc3cccc4ccccc34)c2cc1C,-3.0%,-23.2%,-16.7%,39.8µM*,?,nt
CN(C)c1ccc(N=Nc2ccc(S(=O)(=O)O)cc2)c2ccccc12,-14.9%,-19.6%,-1.4%,?,46.4%,nt
Cc1c(-c2nsc(NC(=O)c3cccs3)n2)nnn1-c1ccc(Br)cc1,?,-20.9%,nt,3.16µM*,?,nt
COc1ccc(C(=O)COC(=O)C2CC3CCCC(C2)C3=O)cc1Br (stereo not drawn),-11.5%,0.8%,5.4%,nt,22.2%,-3.9%
O=c1c2c(-c3ccco3)csc2nc(SCc2cn3cccnc3n2)n1-c1ccccc1,11.2µM*,-22.6%,56.2µM*,-1.0%,?,-16.9%
Cc1ccc(C(=O)C2=C(O)C(=O)N(Cc3ccco3)C2c2cccc(Br)c2)o1 (stereo not drawn),-5.6%,-1.7%,-8.3%,79.4µM*,103.2%,nt
COc1ccc(/C=N/NC(=O)c2[nH]c3ccc(Br)cc3c2-c2ccccc2)c(C(=O)O)c1OC,31.6µM*,1.8%,?,?,?,-12.9%
CN1CCc2nc3sc(C(=O)Nc4c(F)cccc4F)c(N)c3cc2C1,-27.6%,-14.8%,nt,-2.9%,36.7%,nt
Cc1ccc(C)c2nc(Cl)c(C#N)cc12,-14.4%,-6.2%,-1.3%,8.9%,150.9%,-5.8%
SMILES,POLH inh,POLK inh,WRN inhibitor,POLB inh,Pol iota inh,L3MBTL1 inh
COc1ccc(NC(=O)C(c2ccccc2)N(C)C(=O)CNC(C)=O)cc1 (stereo not drawn),4.4%,-18.5%,-4.4%,30.5%,-8.4%,5.6%
C=CCOC(=O)C1=C(C)NC(=O)NC1c1ccc(O)cc1 (stereo not drawn),-11.3%,8.3%,3.5%,0.7%,25.6%,-0.2%
COc1ccc(C)cc1NC(=O)CSc1nnc(-c2ccco2)n1N,12.8%,-27.6%,-2.9%,-1.6%,22.5%,-1.5%
CCCN(CC(=O)Nc1ccccc1C)C(=O)Cc1coc2cc(C)ccc12,?,-14.6%,-28.9%,39.8µM*,?,nt
CCCc1oc(C(=O)O)cc1CN1CCOCC1,-12.5%,-3.3%,0.0%[57.1 µM],8.5%,-7.3%,nt
O=C1ON=C(c2ccccc2)/C1=C/c1ccccc1,-0.3%,11.9%,-3.4%,8.2%,-8.0%,0.9%
Cc1ccc(S(=O)(=O)N(C(=O)c2ccco2)c2cc3sc(=O)oc3c3ccccc23)cc1,-11.1%,-15.2%,56.2µM*,6.0%,?,-9.9%
CCCNC(=O)C(=O)N/N=C/c1ccc(OCc2ccccc2)cc1,13.7%,-5.9%[60.1 µM],5.8%,13.5%,11.2%,nt
O=C1CCNc2cc3ccccc3cc21,?,-16.7%,?,25.1µM*,-13.8%,nt
CCOc1[nH]c(/N=C/c2ccco2)c(C#N)c1C#N,14.1µM*,?,-20.4%[57.1 µM],12.1%,?,0.4%
O=C(CSc1cccc2cccnc12)N/N=C/c1cccc(O)c1,7.5%,-23.6%,-1.8%,-9.6%,-8.1%,-1.7%
CCCCCCC(=O)N(O)C1CC(=O)N(c2ccc(C)cc2)C1=O (stereo not drawn),-4.7%,-5.7%,-4.4%,0.2%,?,nt
CCC(Sc1ncc(S(=O)(=O)c2ccc(C)cc2)c(=O)[nH]1)C(=O)Nc1cc(C)ccc1C (stereo not drawn),-5.4%,-4.5%,nt,25.1µM*,?,nt
CNC(C)C#Cc1ccc2sc3cccc(OC)c3c(=O)c2c1 (stereo not drawn),3.5%,-10.7%,-0.4%,3.3%,?,2.8%
Cc1ccc(Cl)c2sc(NC(=O)C3CC3)nc12,-6.1%,-10.6%,-5.7%,22.4%,-6.7%,0.9%
Cc1cc(=O)oc2cc(OCC(O)CN3CCN(c4ccc(F)cc4)CC3)ccc12 (stereo not drawn),-8.3%,-4.1%,3.4%[57.1 µM],-0.2%,31.9%,-5.6%
Cn1c(=O)c2c(ncn2CC(=O)OCC(=O)NCc2ccc(Cl)cc2)n(C)c1=O,-2.4%,-8.3%,13.8%,-1.5%,101.6%,-0.5%
O=C(CCN1C(=O)/C(=C/c2cccs2)SC1=S)Nc1ccc(O)cc1,-18.1%,0.7%,6.4%,20.5%,-5.8%,nt
